This passage reports Potency and outcome results from PubChem BioAssay (Tox21).

The nature of test [1]: Nuclear factor erythroid 2-related factor 2/antioxidant responsive element (Nrf2/ARE) small molecule agonists: qHTS cell viability counter screen in human keratinocytes (AID 1919968; active = well fitted curve in the direction sought with a large enough effect in the repeat runs; an effect the other way counts as inactive or inconclusive; note: nearly all actives have a fitted effect of over 55% in size). The essentials:
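In human HaCaT keratinocytes stably expressing an ARE-driven luciferase, compound exposure lasted 23 h at 37 C under 5% CO2. Viable cells are quantified with a protease-based fluorogenic reagent (CellTiter-Fluor) read 1 h after addition.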
(Quantitative high-throughput screening tests each substance at several concentrations.)

Test [2] can be described thus: Nuclear factor erythroid 2-related factor 2/antioxidant responsive element (Nrf2/ARE) small molecule agonists: luciferase reporter gene qHTS assay in human keratinocytes (AID 1919969). Note: nearly all actives have a fitted effect of over 35% in size. Note: potency is the fitted concentration of half-maximal effect.
Test [3] deals with Gonadotropin-releasing hormone receptor (Homo sapiens) (UniProt P30968). As to the kind of experiment: Human gonadotropin-releasing hormone receptor (GnRHR) small molecule agonists, calcium flux assay in GnRHR-HEK293 cells (AID 1920063). Note: nearly all actives have a fitted effect of over 35% in size. An outline of the steps:
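Intracellular calcium rise is the read-out: engineered human GnRHR HEK293 cells, dye-loaded, are exposed to DMSO-dissolved compounds and fluorescence at Ex/Em 480/540 is tracked for 3 min.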

In test [4] the target is KiSS-1 receptor (Homo sapiens) (UniProt Q969F8). Put plainly: Human kisspeptin (KISS1R) small molecule agonists, calcium flux assay in KISS1R-HEK293 cells (AID 1920064; active = well fitted curve in the direction sought with a large enough effect in the repeat runs; an effect the other way counts as inactive or inconclusive). The essentials:
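Concentration-response testing used 15 concentrations in triplicate on human KISS1R-expressing HEK293 cells. Calcium-dependent fluorescence (Ex/Em 480/540) was followed kinetically for 3 min after compound transfer.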

A short description of test [5]: G protein-coupled receptor (GPCR) small molecule agonists, calcium flux assay: HEK293 wild type cell line counter screen (AID 1920065). The essentials: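 Fluorescence intensity signals activation. After overnight (18 h) culture and a 1 h calcium dye load at 37 C, compounds are added by pin tool and the plate read at 480/540 nm for 3 min in 1 s steps.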
Test [6] in a line: p53 small molecule agonists, cell-based qHTS assay with human liver microsomes (AID 1963577).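 Note: p53 response element beta-lactamase reporter cells with liver microsomes plus NADPH.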 The essentials:
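Reporter activation was measured by LiveBLAzer fluorescence intensity in p53RE-bla cells, which had been exposed to compounds for 16 h at 37 C alongside 0.5 mg/mL human liver microsomes and 0.5 mg/mL NADPH (final concentrations).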

Test [7] can be described thus: p53 small molecule agonists, cell-based qHTS assay with rat liver microsomes (AID 1963578). The essentials: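 Compound in DMSO added to p53RE-bla cells 5 h post-plating; rat microsomes/NADPH 0.5 mg/mL final; 16 h, 37 C; LiveBLAzer 2 h RT.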
A short description of test [8]: p53 small molecule agonists, cell-based qHTS assay with human liver microsomes: qHTS cell viability counter screen (AID 1963579). Note: nearly all actives have a fitted effect of over 45% in size. An outline of the steps:
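HLM-supplemented (0.5 mg/mL final) and NADPH-supplemented (0.5 mg/mL final) p53RE-bla cultures, 4,000 cells per well, were dosed with compounds in DMSO for 16 h at 37 C; luminescent ATP detection (CellTiter-Glo, 30 min, room temperature) quantified surviving cells.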

Test [9] is described as follows: p53 small molecule agonists, cell-based qHTS assay with rat liver microsomes: qHTS cell viability counter screen (AID 1963580). Note: nearly all actives have a fitted effect of over 45% in size. An outline of the steps:
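Luminescent ATP readout (CellTiter-Glo, 30 min at room temperature) reports viability of p53RE-bla HCT-116 cells after 16 h at 37 C with test compounds under metabolic activation by rat liver microsomes and NADPH at 0.5 mg/mL final each.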

Test [10] in a line: p53 small molecule agonists, cell-based qHTS assay (AID 1963582; active = well fitted activation curve with a large enough effect in the signal ratio in the repeat runs, not every such curve was filed as active; the % refers to the signal ratio). The essentials:
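After plating, p53RE-bla cells sat 5 h in the incubator; compounds or DMSO vehicle were pinned in; a 16 h incubation at 37 C followed; FRET substrate was added and, 2 h later at RT, fluorescence was measured.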

The target of test [11] is 5-hydroxytryptamine receptor 2A (Homo sapiens) (UniProt P28223). Put plainly: 5-hydroxytryptamine receptor 2A (HTR2A) small molecule antagonists, cell-based qHTS assay (AID 1963586). Note: nearly all actives have a fitted effect of over 45% in size. The essentials:
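CHO cells stably expressing human HTR2A were plated for 18 h at 37 C, then loaded with calcium dye for 1 h. Compounds were preincubated 5 min at room temperature before DOI (4 nM solution) was added. Kinetic fluorescence was read for 3 min.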

Test [12] has the same target. Put plainly: 5-hydroxytryptamine receptor 2A (HTR2A) small molecule agonists, cell-based qHTS assay (AID 1963587). Note: nearly all actives have a fitted effect of over 30% in size. An outline of the steps:
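HTR2A-CHO cells, plated 18 h at 37 C/5% CO2, dye-loaded 1 h at 37 C; compounds in DMSO added by pin tool (agonist mode). Intracellular calcium flux read as kinetic fluorescence on FDSS over 2 min at 1 s intervals.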

Test [13] has as its target Muscarinic acetylcholine receptor M1 (Homo sapiens) (UniProt P11229). As to the kind of experiment: Cholinergic receptor muscarinic 1 (CHRM1) small molecule antagonists, cell-based qHTS assay (AID 1963588). Note: nearly all actives have a fitted effect of over 40% in size. The essentials: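 Compounds were tested at 15 concentrations in three independent runs. Dye-loaded CHRM1-CHO cells were exposed 5 min at room temperature before stimulation by acetylcholine added at 50nM. Intracellular calcium was read kinetically on FDSS for 3 min.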

Test [14] has the same target. As to the kind of experiment: Cholinergic receptor muscarinic 1 (CHRM1) small molecule agonists, cell-based qHTS assay (AID 1963589). Note: nearly all actives have a fitted effect of over 35% in size. An outline of the steps: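 Fluorescent calcium dye reports M1 activation in stably transfected CHO cells. Compounds, 15 concentrations, added after 1 h dye loading at 37 C; kinetic reading at 1 sec intervals.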
Test [15] in a line: cAMP Responsive Elements (CRE) small molecule antagonists, cell-based qHTS assay (AID 1963591; active = well fitted inhibition curve with a large enough effect in the signal ratio in the repeat runs, not every such curve was filed as active; the % refers to the signal ratio). The essentials: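 Stimulation used NKH477 at a final 0.25 uM for 3 h in compound-treated CRE-bla HEK293T cells, seeded 18 h beforehand. Reporter activity was measured with LiveBLAzer B/G FRET substrate after 2 h at room temperature.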
In test [16] the target is Beta-2 adrenergic receptor (Homo sapiens) (UniProt P07550). As to the kind of experiment: Adrenergic beta2 receptor (ADRB2) small molecule antagonists, cell-based qHTS assay (AID 1963592). Note: series mostly up to about 92 µM; nearly all actives have a fitted effect of over 50% in size. The essentials: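 Assay format: CHO-ADRB2 cells, 18-20hr seeding at 37C/5% CO2, then compound plus 1nM isoproterenol agonist mix for 0.5hr RT. Homogeneous time-resolved fluorescence cAMP detection after 1hr, expressed as 665/615 nm ratio.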

Test [17] shares this target. As to the kind of experiment: Adrenergic beta2 receptor (ADRB2) small molecule agonists, cell-based qHTS assay (AID 1963593).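 Note: CHO cells stably overexpressing human ADRB2.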 The essentials:
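CHO cells stably over-expressing ADRB2 were plated overnight at 37C, then dosed with compounds plus a stimulation mix containing 100uM IBMX and 25uM Ro-20-1724 for 0.5hr at room temperature. cAMP was measured by HTRF competition, 1hr.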

Test [18] concerns the target D(2) dopamine receptor (Homo sapiens) (UniProt P14416). As to the kind of experiment: Dopamine D2 receptor (DRD2) small molecule agonists, cell-based qHTS assay (AID 1963594). Note: nearly all actives have a fitted effect of over 35% in size. An outline of the steps:
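HEK293 cells stably expressing DRD2 were cultured 24 h at 37 C, then given Ro20-1724 (0.1 mM final) and compounds for 10 min at room temperature. NKH477 (200nM) was then added for 30 min. cAMP was read by HTRF.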

The target is the same in test [19]. As to the kind of experiment: Dopamine D2 receptor (DRD2) small molecule antagonists, cell-based qHTS assay (AID 1963595; active = well fitted inhibition curve with a large enough effect in the signal ratio in the repeat runs, with a control signal flat; the % refers to the signal ratio). The essentials:
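Antagonist mode in DRD2-HEK293 cells: after compound addition with 0.1 mM Ro20-1724, cells received quinpirole (12 nM) and NKH477 (200 nM) for 30 min at room temperature; HTRF cAMP read after 1 h detection.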

Test [20] can be described thus: cAMP Responsive Elements (CRE) small molecule agonists, cell-based qHTS assay (AID 1963590). The essentials: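 Compound exposure lasted 3 h at 37 C/5% CO2 in CRE-bla HEK 293T cells grown in assay medium with 10% dialyzed FBS and 25 mM HEPES. Reporter signal came from LiveBLAzer B/G FRET substrate, 2 h, room temperature.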

Unmarked numbers belong to inactive results. Inconclusive results are not listed. Activity calls are given as the source filed them. Unless noted, calls come from the whole dose curve.

KiSS-1 receptor (Homo sapiens), sequence (Q969F8 whole entry, looked up): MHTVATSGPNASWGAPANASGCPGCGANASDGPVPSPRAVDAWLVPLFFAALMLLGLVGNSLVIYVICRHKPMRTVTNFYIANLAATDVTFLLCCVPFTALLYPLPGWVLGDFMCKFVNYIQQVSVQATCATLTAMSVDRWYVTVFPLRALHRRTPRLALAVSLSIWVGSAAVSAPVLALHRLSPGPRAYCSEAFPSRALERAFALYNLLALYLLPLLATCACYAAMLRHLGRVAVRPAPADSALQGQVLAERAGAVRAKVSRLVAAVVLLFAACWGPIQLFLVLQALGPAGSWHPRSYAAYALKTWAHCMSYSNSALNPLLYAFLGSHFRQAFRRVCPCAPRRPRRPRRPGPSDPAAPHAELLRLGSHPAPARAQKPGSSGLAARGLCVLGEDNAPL
5-hydroxytryptamine receptor 2A (Homo sapiens), sequence (P28223 whole entry, looked up): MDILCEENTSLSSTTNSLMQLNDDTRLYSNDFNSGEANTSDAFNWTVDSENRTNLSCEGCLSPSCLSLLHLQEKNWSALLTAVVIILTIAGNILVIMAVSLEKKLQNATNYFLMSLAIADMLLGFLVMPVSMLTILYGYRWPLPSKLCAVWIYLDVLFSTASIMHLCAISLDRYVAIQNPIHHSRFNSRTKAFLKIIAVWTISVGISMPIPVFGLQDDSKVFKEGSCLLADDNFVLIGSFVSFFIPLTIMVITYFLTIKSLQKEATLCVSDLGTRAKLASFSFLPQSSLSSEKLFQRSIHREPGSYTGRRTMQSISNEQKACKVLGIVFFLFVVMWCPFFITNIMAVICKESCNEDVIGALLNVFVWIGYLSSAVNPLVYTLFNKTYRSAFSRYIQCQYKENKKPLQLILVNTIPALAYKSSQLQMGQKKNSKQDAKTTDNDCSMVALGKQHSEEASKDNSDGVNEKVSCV
D(2) dopamine receptor (Homo sapiens), sequence (P14416 whole entry, looked up): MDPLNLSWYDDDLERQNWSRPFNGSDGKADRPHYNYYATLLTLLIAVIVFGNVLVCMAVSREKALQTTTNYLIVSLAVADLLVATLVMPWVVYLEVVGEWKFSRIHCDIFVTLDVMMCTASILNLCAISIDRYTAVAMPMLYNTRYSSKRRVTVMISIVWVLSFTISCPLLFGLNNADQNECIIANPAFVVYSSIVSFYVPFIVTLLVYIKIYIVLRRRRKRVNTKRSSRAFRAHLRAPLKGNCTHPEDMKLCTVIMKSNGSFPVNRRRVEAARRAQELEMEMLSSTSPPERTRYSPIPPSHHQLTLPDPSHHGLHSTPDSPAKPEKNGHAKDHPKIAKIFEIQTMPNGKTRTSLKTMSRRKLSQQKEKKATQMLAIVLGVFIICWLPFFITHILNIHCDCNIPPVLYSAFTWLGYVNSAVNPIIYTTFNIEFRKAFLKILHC
Muscarinic acetylcholine receptor M1 (Homo sapiens), sequence (P11229 whole entry, looked up): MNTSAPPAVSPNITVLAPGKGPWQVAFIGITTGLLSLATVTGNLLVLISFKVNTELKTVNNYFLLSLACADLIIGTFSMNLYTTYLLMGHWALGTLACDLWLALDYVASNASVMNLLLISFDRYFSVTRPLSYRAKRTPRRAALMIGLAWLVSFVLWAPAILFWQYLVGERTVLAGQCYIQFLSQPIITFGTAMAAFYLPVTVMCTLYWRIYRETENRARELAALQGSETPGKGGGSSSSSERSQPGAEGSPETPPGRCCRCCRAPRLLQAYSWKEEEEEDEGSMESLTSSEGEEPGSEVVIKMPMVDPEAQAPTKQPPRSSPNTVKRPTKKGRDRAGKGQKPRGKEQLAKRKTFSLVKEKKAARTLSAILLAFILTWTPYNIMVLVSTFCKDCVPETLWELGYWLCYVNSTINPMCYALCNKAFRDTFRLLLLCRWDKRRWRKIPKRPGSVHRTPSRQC
Gonadotropin-releasing hormone receptor (Homo sapiens), sequence (P30968 whole entry, looked up): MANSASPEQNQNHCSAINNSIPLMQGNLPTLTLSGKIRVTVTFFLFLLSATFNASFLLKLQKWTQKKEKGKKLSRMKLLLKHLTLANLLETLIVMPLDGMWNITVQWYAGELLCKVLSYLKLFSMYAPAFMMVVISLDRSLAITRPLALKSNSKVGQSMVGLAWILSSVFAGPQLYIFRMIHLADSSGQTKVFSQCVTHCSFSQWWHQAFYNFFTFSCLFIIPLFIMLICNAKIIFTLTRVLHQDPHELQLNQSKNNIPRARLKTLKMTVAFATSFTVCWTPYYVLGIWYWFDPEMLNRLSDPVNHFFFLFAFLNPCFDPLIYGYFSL
Beta-2 adrenergic receptor (Homo sapiens), sequence (P07550 whole entry, looked up): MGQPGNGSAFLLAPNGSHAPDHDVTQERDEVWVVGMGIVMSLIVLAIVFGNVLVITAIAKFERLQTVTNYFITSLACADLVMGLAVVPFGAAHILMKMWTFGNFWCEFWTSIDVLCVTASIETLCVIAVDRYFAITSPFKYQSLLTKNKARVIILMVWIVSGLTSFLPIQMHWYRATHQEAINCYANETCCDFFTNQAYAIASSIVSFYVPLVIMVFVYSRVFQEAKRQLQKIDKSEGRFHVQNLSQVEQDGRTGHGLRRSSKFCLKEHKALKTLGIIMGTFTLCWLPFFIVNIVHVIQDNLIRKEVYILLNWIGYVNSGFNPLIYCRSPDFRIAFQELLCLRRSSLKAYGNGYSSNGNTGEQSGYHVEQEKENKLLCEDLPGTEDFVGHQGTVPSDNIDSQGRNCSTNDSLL

For the molecule `CN(C)c1ccc(CCO)cc1`, the Potency result in test [1], in [3], in test [6], in test [7], in test [8] and in test [9] was “inactive” throughout. Besides, the Potency entry in test [10], in test [11], in test [12], in [13], in test [14] and in [15] was “inactive” in each case. The Potency entry in test [16], in [17], in [18] and in test [19] was “inactive” each time. Moreover, the Potency in test [2] is 27.1 µM (active). Moreover, the result in [4] and in test [5] was inactive.
On to `CSc1cnc(C)cn1`, for which the Potency entry in [1], in [2], in test [3], in test [6], in [7] and in [8] was “inactive” each time. In addition, the Potency result in [9], in test [10], in test [11], in test [12], in test [14] and in test [20] was “inactive” throughout. Besides, the Potency result in [15], in test [16], in [18] and in [19] was “inactive” each time. The result in test [4] and in test [5] was inactive.
Consider `CCNC(=O)NCCCOc1cccc(CN2CCCCC2)c1`, for which the Potency entry in [1], in test [2], in test [3], in test [6], in test [7] and in [8] was “inactive” in each case. In addition, the Potency result in test [9], in test [10], in test [11], in [12], in test [13] and in [20] was “inactive” throughout. The Potency entry in [15], in test [16], in test [17] and in test [18] was “inactive” throughout. Also, the result in test [4] and in test [5] was inactive.
As for `N#C/C(=C1\SCC(c2ccccc2Cl)S1)n1ccnc1` (stereo not drawn), the Potency entry in test [1], in test [2], in test [3], in test [6], in [7] and in test [8] was “inactive” in each case. Also, the Potency entry in test [9], in [10], in test [12], in test [14], in test [20] and in test [15] was “inactive” throughout. Moreover, the Potency result in test [16], in test [18] and in test [19] was “inactive” in each case. Besides, the result in [4] and in test [5] was inactive.
Regarding `O=C(O)C1(C(=O)O)CCC1.[NH2-].[NH2-].[Pt+2]`, the Potency result in test [1], in test [2], in test [3], in test [6], in [7] and in [8] was “inactive” in each case. Besides, the Potency result in test [9], in test [10], in test [12], in test [20], in [16] and in [19] was “inactive” in each case. The outcome in [4] and in [5] was inactive.
Consider `c1ccc(SSc2ccccc2)cc1`, for which the Potency result in test [1], in test [3], in test [6], in [7], in test [8] and in test [9] was “inactive” each time. Moreover, the Potency result in [10], in [11], in test [12], in [13], in test [14] and in [15] was “inactive” each time. The Potency result in [16], in [17], in [18] and in test [19] was “inactive” each time. The Potency in test [2] was 27.5 µM (active). Moreover, the outcome in [4] and in [5] was inactive.
As for `CC(=O)OC(C)=O`, the Potency result in test [1], in [2], in test [3], in [6], in test [7] and in test [8] was “inactive” in each case. Further, the Potency entry in [9], in [10], in test [11], in test [12], in test [14] and in test [20] was “inactive” in each case. Further, the Potency result in test [15], in test [16], in test [18] and in [19] was “inactive” in each case. For the same molecule, the outcome in test [4] and in test [5] was inactive.
